Reference: PubChem BioAssay (NCATS)
Inconclusive results are not listed. Calls of active or inactive are those of the source. Unless noted, calls come from the whole dose curve; as a rule, active = well fitted curve in the direction sought with a large enough effect; inconclusive = small, poorly fitted or top-dose-only effect, or another doubt; inactive = no such curve, though single readings can be large; an effect the other way counts as inactive or inconclusive.

Columns and labels:
[1] = target: Lysosomal acid glucosylceramidase (Homo sapiens) (UniProt P04062); assay: Glucocerebrosidase-p2 (AID 348; in the data active = potency below about 10 µM; note: potency is the fitted concentration of half-maximal effect); conditions: purified GBA, blue fluorogenic substrate, 40 min
Sequence of Lysosomal acid glucosylceramidase (Homo sapiens) (P04062 whole entry, looked up): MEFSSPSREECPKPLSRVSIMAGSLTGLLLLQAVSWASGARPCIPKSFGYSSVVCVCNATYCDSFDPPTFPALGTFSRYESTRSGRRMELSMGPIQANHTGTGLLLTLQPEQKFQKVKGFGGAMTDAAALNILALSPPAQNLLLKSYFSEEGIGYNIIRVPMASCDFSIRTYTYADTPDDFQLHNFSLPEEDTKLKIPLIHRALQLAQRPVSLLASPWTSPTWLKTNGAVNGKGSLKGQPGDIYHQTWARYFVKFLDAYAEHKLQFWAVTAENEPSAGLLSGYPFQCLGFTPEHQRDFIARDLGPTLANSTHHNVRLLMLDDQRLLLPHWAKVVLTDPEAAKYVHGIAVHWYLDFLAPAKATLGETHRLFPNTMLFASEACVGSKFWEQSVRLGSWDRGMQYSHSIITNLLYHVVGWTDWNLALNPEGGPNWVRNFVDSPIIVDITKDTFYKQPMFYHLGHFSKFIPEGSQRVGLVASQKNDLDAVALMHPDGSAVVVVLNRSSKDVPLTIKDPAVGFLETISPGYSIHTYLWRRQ
Outline: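 Compounds titrated from 0.6 nM upwards against 0.2 nM enzyme in pH 5.9 citric acid/KH2PO4, taurocholate, tween-20; blue fluorogenic substrate 80 uM, 40 min room temperature, stopped and read Ex 365/Em 440 for AC50.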

[2] = AP1 Signaling Pathway (AID 357; active = well fitted curve in either direction with a large enough effect, not every such curve was filed as active;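 note: ME-180 reporter cells stimulated with EGF at its EC50 level; % is set by controls: 0 for no effect and ±100 for the full control effect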); conditions: ME-180 AP-1-bla reporter, EGF-induced, beta-lactamase ratio, 5 h; at 7.69 µM (top of the series) unless noted
Outline: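 Read-out was the 460nm/530nm emission ratio (excitation 405nm) after CCF4 loading for 2.5 hours at room temperature. Cells carried an AP-1-driven beta-lactamase reporter, were stimulated with EC50 EGF plus compound for 5 hours, and AC50 values came from titrations.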

[3] = NFAT Signaling Pathway (AID 444; active = well fitted curve in either direction with a large enough effect, not every such curve was filed as active;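 note: carbachol stimulus at about its EC50 of 1 µM final; % is set by controls: 0 for no effect and ±100 for the full control effect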); conditions: Jurkat NFAT-bla M1, carbachol, beta-lactamase ratio, 5 h; at 7.69 µM (top of the series) unless noted
Outline: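 Read-out: CCF4 FRET ratio (460 nm/530 nm) after 1 h RT dye loading, used for %activity and AC50 from titration series. Cells: Jurkat NFAT-β-lactamase/M1 line, treated with compound plus 1 uM carbachol for 5 h, 37 °C.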

[4] = Stat Signaling Pathway (AID 446; active = well fitted curve in either direction with a large enough effect, not every such curve was filed as active;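 note: ME-180 cervical cancer cells given 40 pM IL-6 alongside compound; SIE-controlled beta-lactamase reporter measured as 460/530 nm FRET emission ratio; % is set by controls: 0 for no effect and ±100 for the full control effect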); conditions: ME-180 (cervical carcinoma) SIE beta-lactamase reporter, IL-6 stimulated, 5 h; at 7.69 µM (top of the series) unless noted
Outline: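 IL-6/STAT signaling read in ME-180 cells via an SIE beta-lactamase reporter. Stimulus was 40 pM IL-6 (its AC50) for 5 hrs, so both activation and inhibition register.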

[5] = target: Glucocorticoid receptor (Homo sapiens) (UniProt P04150); assay: GR-GFP Redistribution (AID 450;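 active = compounds whose dose series gives a full or clear partial fitted curve of increased nuclear translocation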; note: potency is the fitted concentration of half-maximal effect); conditions: U2OS GR-GFP nuclear translocation, laser cytometry, 2 h
Sequence of Glucocorticoid receptor (Homo sapiens) (P04150 whole entry, looked up, the tested form may be a part): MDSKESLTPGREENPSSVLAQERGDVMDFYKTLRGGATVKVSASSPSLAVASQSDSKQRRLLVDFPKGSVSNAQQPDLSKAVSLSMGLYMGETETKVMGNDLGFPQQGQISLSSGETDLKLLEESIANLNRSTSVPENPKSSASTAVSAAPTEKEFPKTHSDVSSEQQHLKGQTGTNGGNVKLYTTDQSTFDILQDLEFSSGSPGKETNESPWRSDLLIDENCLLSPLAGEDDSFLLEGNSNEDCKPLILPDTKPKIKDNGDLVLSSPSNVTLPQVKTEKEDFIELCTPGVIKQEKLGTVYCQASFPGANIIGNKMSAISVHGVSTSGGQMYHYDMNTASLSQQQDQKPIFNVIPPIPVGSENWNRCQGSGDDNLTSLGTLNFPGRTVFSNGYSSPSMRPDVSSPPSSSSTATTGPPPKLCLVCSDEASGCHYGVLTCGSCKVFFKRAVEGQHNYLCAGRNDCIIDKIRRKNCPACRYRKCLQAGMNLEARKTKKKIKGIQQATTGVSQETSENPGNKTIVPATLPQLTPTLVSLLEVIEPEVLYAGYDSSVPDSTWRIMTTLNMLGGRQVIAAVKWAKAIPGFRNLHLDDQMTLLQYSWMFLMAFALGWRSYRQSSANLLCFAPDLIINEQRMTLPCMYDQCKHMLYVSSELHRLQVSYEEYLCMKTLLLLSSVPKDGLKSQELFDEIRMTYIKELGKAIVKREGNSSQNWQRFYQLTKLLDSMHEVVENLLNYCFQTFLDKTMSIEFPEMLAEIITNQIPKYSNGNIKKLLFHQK

[6] = target: Glucocorticoid receptor (Homo sapiens) (UniProt P04150); assay: GR-EFC Redistribution (AID 451; calls by dose curve; note: potency is the fitted concentration of half-maximal effect); conditions: CHO-K1 GR-EFC translocation, beta-gal luminescence, 2 h
Outline: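 Translocation of GR-ED fusion to nuclear EA restores b-gal, read by luminescence after 1 h room-temperature detection. Engineered CHO-K1 biosensor cells, 1,000/well, exposed 2 h at 37 C to titrations up to 46 uM final.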

[7] = target: Mitogen-activated protein kinase 10 (Mus musculus) (UniProt Q61831); assay: JNK3 AlphaScreen Assay (AID 530; active = well fitted curve in either direction with a large enough effect, not every such curve was filed as active;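 note: kinase came from lysate of stimulated human HepG2 cells; signal reports phosphorylation of biotinylated GST-cJun 1-79 at Ser73 with 10 µM ATP; % is set by controls: 0 for no effect and ±100 for the full control effect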); conditions: JNK3 lysate, c-Jun phosphorylation; series mostly up to 57.1 µM
Outline: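 Room-temperature AlphaScreen kinase assay; pre-activated HepG2 lysate as JNK3 source, biotin-GST-cJun(1-79) substrate, 10 uM ATP, compound 15 min preincubation.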

[8] = qHTS Assay for Lipid Storage Modulators (AID 1519; calls by dose curve); conditions: Drosophila S3 cells, BODIPY lipid droplet/cell ratio, laser cytometry, cells loaded with oleic acid; for activity change, negative = inhibition: at 57.5 µM (top of the series)
Outline: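 Cells seeded at 5,000 per well were treated with compounds over a concentration series and loaded with oleic acid (400 uM, as added). Lipid droplet fluorescence (488 nm excitation, 500-530 nm channel) was read by laser-scanning cytometry and normalized to 20 uM Triacsin C.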

[9] = Primary qHTS for small molecule stabilizers of the endoplasmic reticulum resident proteome: Secreted ER Calcium Modulated Protein (SERCaMP) assay (AID 1508630); conditions: SH-SY5Y GLuc-SERCaMP (Gaussia luciferase released on ER calcium loss) secretion, thapsigargin, luminescence; series mostly up to 38.4 µM; note: % is set by controls: 0 for no effect and ±100 for the full control effect
Outline: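 GLuc-SERCaMP-expressing SH-SY5Y cells, pretreated 16 h with compound, are challenged with thapsigargin to empty ER calcium stores; after 4 h, coelenterazine is added directly to the medium and luminescence is imaged.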

[10] = target: Rap guanine nucleotide exchange factor 3 (Homo sapiens) (UniProt O95398); assay: Confirmatory qHTS for agonist of cAMP-regulated guanine nucleotide exchange factor 3 (EPAC1) (AID 1645881); conditions: EPAC1 Rap1B BODIPY-GDP exchange fluorescence, 100% = cAMP control response; series mostly up to 154 µM;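 note: EPAC1 catalysed release of BODIPY-GDP from Rap1B seen as fluorescence loss; nearly all actives have a fitted effect of over 75% in size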
[11] = target: Rap guanine nucleotide exchange factor 4 (Homo sapiens) (UniProt Q8WZA2); assay: Confirmatory qHTS for agonist of cAMP-regulated guanine nucleotide exchange factor 4 (EPAC2) (AID 1645884); conditions: EPAC2 GEF activity, Rap1B-BODIPY-GDP fluorescence, percent relative to cAMP agonist control; series mostly up to 154 µM;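 note: nucleotide exchange releases bodipy-GDP from Rap1 and this lowers its fluorescence; % is set by controls: 0 for no effect and ±100 for the full control effect; nearly all actives have a fitted effect of over 65% in size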
Sequence of Rap guanine nucleotide exchange factor 4 (Homo sapiens) (Q8WZA2 whole entry, looked up): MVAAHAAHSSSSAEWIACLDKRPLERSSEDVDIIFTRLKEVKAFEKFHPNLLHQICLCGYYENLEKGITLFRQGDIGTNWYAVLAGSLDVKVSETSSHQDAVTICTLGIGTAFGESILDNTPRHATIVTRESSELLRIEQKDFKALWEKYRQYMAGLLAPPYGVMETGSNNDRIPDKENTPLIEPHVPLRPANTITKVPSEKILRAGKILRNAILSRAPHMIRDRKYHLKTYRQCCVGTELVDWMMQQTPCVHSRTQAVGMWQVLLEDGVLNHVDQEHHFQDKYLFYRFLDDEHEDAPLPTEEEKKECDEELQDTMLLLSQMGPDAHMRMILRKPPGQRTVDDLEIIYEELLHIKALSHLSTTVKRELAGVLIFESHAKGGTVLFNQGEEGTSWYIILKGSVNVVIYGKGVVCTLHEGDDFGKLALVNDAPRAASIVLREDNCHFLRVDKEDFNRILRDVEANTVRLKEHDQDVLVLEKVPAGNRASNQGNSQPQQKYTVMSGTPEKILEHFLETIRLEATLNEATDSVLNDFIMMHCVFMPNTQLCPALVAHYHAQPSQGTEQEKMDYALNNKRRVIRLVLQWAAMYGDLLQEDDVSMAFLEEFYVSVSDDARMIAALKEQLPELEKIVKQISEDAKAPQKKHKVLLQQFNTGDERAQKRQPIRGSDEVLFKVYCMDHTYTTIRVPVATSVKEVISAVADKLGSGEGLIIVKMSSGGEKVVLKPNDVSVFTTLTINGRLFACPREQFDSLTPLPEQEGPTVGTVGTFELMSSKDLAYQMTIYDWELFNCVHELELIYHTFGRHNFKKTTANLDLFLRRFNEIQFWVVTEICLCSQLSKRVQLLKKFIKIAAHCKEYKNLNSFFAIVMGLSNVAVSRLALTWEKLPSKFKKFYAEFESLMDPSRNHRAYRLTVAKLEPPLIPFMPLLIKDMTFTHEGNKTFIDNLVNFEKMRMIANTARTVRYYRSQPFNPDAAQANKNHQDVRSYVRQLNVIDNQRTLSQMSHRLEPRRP

[12] = target: Rap guanine nucleotide exchange factor 4 (Homo sapiens) (UniProt Q8WZA2); assay: Confirmatory qHTS for antagonist of cAMP-regulated guanine nucleotide exchange factor 4 (EPAC2) (AID 1645885); conditions: EPAC2 Rap1B-BODIPY-GDP exchange fluorescence, biochemical; series mostly up to 114 µM; note: nearly all actives have a fitted effect of over 25% in size; note: potency is the fitted concentration of half-maximal effect
[13] = target: Cytochrome P450 1A2 (Homo sapiens) (UniProt P05177); assay: p450-cyp1a2 (AID 410; calls by dose curve; note: potency is the fitted concentration of half-maximal effect;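 for activity change, negative = inhibition: -100% = full effect of reference inhibitor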); conditions: recombinant CYP1A2, luciferin-ME demethylation, luminescence; series mostly up to 57 µM
Sequence of Cytochrome P450 1A2 (Homo sapiens) (P05177 whole entry, looked up): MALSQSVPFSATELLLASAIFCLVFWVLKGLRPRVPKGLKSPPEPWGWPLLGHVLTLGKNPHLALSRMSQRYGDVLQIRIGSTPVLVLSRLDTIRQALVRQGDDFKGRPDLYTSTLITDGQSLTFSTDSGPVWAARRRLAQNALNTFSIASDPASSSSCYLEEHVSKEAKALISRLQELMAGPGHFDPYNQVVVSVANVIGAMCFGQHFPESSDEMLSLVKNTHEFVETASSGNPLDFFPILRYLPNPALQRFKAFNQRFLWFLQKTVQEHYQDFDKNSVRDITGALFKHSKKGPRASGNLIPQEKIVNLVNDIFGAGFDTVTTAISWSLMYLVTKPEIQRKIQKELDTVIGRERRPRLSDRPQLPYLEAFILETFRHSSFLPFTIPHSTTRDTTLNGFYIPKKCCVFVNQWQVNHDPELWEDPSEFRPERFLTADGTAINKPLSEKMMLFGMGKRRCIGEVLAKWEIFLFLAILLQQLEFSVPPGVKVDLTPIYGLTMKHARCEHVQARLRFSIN
Outline: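 Inhibition was calculated relative to 57 uM furafylline (full inhibition). The reaction used human CYP1A2 at 20nM with Luciferin-ME at its Km, 100uM, driven by an NADPH-regenerating system for 60 min at room temperature.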

[14] = target: 3',5'-cyclic-AMP phosphodiesterase 4B (Homo sapiens) (UniProt Q07343); assay: qHTS Assay for Inhibitors of PDE-IV (AID 607; active = well fitted activation curve with a large enough effect in the main read-out, with a control signal flat, not every such curve was filed as active; note: % of control where 0% means no effect); conditions: HEK293 ACTOne CNG channel cells, membrane potential fluorescence; series mostly up to 22.9 µM
Sequence of 3',5'-cyclic-AMP phosphodiesterase 4B (Homo sapiens) (Q07343 whole entry, looked up): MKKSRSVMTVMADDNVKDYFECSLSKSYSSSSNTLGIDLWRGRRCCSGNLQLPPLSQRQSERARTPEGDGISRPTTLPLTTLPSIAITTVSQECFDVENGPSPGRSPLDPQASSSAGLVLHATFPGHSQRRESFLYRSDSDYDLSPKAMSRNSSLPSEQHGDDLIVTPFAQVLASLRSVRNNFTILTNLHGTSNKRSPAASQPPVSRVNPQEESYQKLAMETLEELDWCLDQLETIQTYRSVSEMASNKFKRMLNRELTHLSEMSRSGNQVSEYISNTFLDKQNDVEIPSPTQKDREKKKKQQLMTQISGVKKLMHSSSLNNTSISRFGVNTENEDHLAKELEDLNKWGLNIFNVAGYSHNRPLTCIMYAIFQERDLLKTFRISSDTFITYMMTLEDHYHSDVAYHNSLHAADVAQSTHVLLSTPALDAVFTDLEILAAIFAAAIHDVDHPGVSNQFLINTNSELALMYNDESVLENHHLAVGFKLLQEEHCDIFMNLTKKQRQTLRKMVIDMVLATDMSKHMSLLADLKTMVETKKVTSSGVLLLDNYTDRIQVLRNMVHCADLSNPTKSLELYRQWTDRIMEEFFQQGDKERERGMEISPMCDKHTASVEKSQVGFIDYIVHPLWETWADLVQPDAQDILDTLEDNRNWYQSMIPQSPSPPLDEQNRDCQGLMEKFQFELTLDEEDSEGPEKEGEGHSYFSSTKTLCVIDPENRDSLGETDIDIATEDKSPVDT
Outline: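 Live HEK293 cells with a modified cyclic nucleotide-gated (CNG) channel report intracellular cAMP via membrane-potential dye fluorescence (ex 535/em 590 nm). Endogenous PDE-IV was targeted. Compounds were tested at up to 22.9 uM final; RO 20-1724 100 uM served as control.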

[15] = target: Cytochrome P450 3A4 (Homo sapiens) (UniProt P08684); assay: qHTS Assay for Inhibitors and Substrates of Cytochrome P450 3A4 (AID 884); conditions: recombinant CYP3A4, Luciferin-PPXE luminescence; series mostly up to 57.1 µM; note: % is set by controls: 0 for no effect and ±100 for the full control effect; nearly all actives have a fitted effect of over 50% in size
Outline: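 20 nM human CYP3A4 with 25 uM Luciferin-PPXE (at KM) in 200 mM KPO4, preincubated 10 min with compound; NADPH regeneration started a 60 min RT reaction. Luciferin detected by luminescence, normalized to 57 uM ketoconazole as full inhibition.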

[16] = target: Dual specificity protein kinase CLK4 (Homo sapiens) (UniProt Q9HAZ1); assay: qHTS Assay for Inhibitors of CDC-like Kinase 4 (Kinase-Glo Assay) (AID 1770); conditions: recombinant Clk4, Kinase-Glo ATP depletion luminescence; series mostly up to 66.7 µM; note: % is set by controls: 0 for no effect and ±100 for the full control effect; nearly all actives have a fitted effect of over 65% in size
Sequence of Dual specificity protein kinase CLK4 (Homo sapiens) (Q9HAZ1 whole entry, looked up): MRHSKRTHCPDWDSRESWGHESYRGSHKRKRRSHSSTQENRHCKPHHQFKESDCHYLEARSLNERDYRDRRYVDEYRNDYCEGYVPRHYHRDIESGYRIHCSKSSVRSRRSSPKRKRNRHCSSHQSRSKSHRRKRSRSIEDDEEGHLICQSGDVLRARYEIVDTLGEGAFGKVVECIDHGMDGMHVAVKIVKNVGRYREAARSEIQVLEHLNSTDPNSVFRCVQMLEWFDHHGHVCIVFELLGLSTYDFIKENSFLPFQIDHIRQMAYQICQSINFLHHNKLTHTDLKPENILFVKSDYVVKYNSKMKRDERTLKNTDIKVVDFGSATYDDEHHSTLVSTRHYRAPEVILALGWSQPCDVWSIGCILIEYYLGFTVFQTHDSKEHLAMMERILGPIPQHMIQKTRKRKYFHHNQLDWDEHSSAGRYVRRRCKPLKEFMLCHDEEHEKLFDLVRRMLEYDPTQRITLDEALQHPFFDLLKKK
Outline: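 Luminescent ATP-depletion read-out (Kinase-Glo) after 4.5 h room-temperature reaction of Clk4 (25 nM final) with RS peptide (100 uM) and ATP (1 uM), pH 7.5 Tris buffer with MgCl2 and DTT.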

[17] = target: Dual specificity protein kinase CLK4 (Homo sapiens) (UniProt Q9HAZ1); assay: qHTS Assay for Inhibitors of CDC-like Kinase 4 (ADP-Glo Assay) (AID 1771); conditions: recombinant CLK4, ADP-Glo luminescence; series mostly up to 80 µM; note: % is set by controls: 0 for no effect and ±100 for the full control effect; nearly all actives have a fitted effect of over 70% in size
Outline: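 Kinase reaction: Clk4 at 25 nM, RS repeat peptide substrate at 100 uM, ATP at 1 uM, 1 hr, room temperature. Product ADP detected as luciferase signal via ADP-Glo.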

[18] = target: Dual specificity protein kinase CLK4 (Homo sapiens) (UniProt Q9HAZ1); assay: qHTS Assay for Inhibitors of CDC-like Kinase 4 (ADP-FP Assay) (AID 1795); conditions: Transcreener ADP fluorescence polarization; series mostly up to 50 µM;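 note: recombinant human CLK4 phosphorylating RS repeat peptide at 1 µM ATP; % is set by controls: 0 for no effect and ±100 for the full control effect; nearly all actives have a fitted effect of over 60% in size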
Outline: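 Kinase activity was measured as ADP production using Transcreener orange tracer (4 nM) and ADP antibody (1 ug/mL) fluorescence polarization, with ADP calculated from a calibration curve. The 1 h reaction contained 6.25 nM Clk4, 1 uM ATP and 100 uM RS peptide at pH 7.5 with Mg2+.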

[19] = target: Ubiquitin carboxyl-terminal hydrolase 1 (Homo sapiens) (UniProt O94782); assay: Inhibitors of USP1/UAF1: Pilot qHTS (AID 504865); conditions: purified USP1/UAF1, Ub-rhodamine cleavage fluorescence; series mostly up to 54.9 µM;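 note: rhodamine fluorescence freed from ubiquitin-rhodamine substrate followed over time; top concentration of the series differs between compounds; % is set by controls: 0 for no effect and ±100 for the full control effect; nearly all actives have a fitted effect of over 35% in size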
Sequence of Ubiquitin carboxyl-terminal hydrolase 1 (Homo sapiens) (O94782 whole entry, looked up): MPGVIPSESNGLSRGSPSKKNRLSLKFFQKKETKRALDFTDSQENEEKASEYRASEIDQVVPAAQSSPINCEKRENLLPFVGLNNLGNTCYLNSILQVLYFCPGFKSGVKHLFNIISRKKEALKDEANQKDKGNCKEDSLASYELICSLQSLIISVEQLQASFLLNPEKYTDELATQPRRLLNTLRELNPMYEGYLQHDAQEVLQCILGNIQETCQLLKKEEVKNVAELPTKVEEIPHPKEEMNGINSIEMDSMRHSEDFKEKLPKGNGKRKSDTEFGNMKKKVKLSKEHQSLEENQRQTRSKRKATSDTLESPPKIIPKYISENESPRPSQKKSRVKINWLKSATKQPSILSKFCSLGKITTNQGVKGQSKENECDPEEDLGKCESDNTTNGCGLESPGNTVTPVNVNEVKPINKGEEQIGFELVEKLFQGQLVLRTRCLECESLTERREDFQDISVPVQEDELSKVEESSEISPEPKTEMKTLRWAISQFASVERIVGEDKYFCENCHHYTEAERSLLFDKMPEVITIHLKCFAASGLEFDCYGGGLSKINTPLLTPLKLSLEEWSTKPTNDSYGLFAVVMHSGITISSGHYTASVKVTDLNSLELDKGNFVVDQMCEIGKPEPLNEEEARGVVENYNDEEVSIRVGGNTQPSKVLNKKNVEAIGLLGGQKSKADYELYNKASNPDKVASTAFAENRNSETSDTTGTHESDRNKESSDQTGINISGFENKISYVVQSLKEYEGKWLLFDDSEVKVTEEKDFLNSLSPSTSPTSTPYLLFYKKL
Outline: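 Deubiquitinase activity followed as kinetic rhodamine fluorescence release from 150 nM Ub-Rho. 1 nM USP1/UAF1 with compound, after 15 min room-temperature preincubation, in HEPES pH 7.8 buffer containing TCEP, EDTA, BSA and Tween-20.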

[20] = measured here: cell count channel max response
[21] = measured here: lipid channel max response

COCCn1c(=O)c(CCc2ccccc2)nc2cnc(Nc3cccc(OC)c3)nc21
22%: max response [8, 20]
18.9%: max response [8, 21]
inactive: Potency [1] > 11.4 µM | activity change, negative = inhibition [2] 13.2% | activity change, negative = inhibition [3] 5.55% | activity, negative = inhibition [4] 0.869% | Potency [5] > 9.22 µM | Potency [6] > 46 µM | outcome [7] | activity change, negative = inhibition [8] -3.18% | Potency [9] | outcome [10] | outcome [11] | Potency [12]

O=C(c1cccc(F)c1)N1CCC2(CCN(Cc3cc(C(F)(F)F)cc(C(F)(F)F)c3)CC2)CC1
10.5%: max response [8, 20]
active: Potency [12] 39.3 µM
12.9%: max response [8, 21]
inactive: Potency [1] > 11.4 µM | Potency [13] | activity, negative = inhibition [4] 9.15% | Potency [6] > 46 µM | outcome [7] | Potency [14] | Potency [15] | activity change, negative = inhibition [8] 1.43% | Potency [9] | outcome [10] | outcome [11]

CN(Cc1ccco1)c1cc(-c2ccoc2)ncn1
inactive: Potency [1] > 11.4 µM | activity change, negative = inhibition [2] -1.97% | Potency [13] | activity change, negative = inhibition [3] -2.33% | activity, negative = inhibition [4] 18.1% | Potency [5] > 46 µM | Potency [6] > 46 µM | outcome [7] | Potency [14] | activity change, negative = inhibition [8] 6.03% | Potency [16] | Potency [17] | Potency [18] | Potency [19] | Potency [9]
23.3%: max response [8, 21]
18%: max response [8, 20]

COc1ncc2nc(-c3cc(F)cc(F)c3)c(=O)n(-c3ccccc3)c2n1
11.4%: max response [8, 20]
active: Potency [13] 1.26 µM
inactive: Potency [1] > 11.4 µM | activity change, negative = inhibition [2] -20.2% | activity change, negative = inhibition [3] -3.83% | activity, negative = inhibition [4] -1.05% | Potency [5] > 9.22 µM | Potency [6] > 46 µM | outcome [7] | Potency [14] | activity change, negative = inhibition [8] 3.41% | Potency [16] | Potency [17] | Potency [18] | Potency [19] | Potency [9]
11.8%: max response [8, 21]

FC(F)(F)c1ccccc1-c1cc(NCCN2CCOCC2)ncn1
30.8%: max response [8, 21]
inactive: Potency [1] > 11.4 µM | activity change, negative = inhibition [2] 10.7% | activity change, negative = inhibition [3] 27.7% | activity, negative = inhibition [4] 14.2% | Potency [5] > 46 µM | Potency [6] > 46 µM | outcome [7] | Potency [14] | activity change, negative = inhibition [8] 5.67% | Potency [16] | Potency [17] | Potency [18] | Potency [19] | Potency [9]
active: Potency [13] 12.6 µM
25.8%: max response [8, 20]

CN(C)c1ncc2nc(-c3cccs3)c(=O)n(CCC#N)c2n1
26.4%: max response [8, 21]
inactive: Potency [1] > 11.4 µM | activity change, negative = inhibition [2] 0.25% | activity change, negative = inhibition [3] -7.03% | activity, negative = inhibition [4] 4.64% | Potency [5] > 9.22 µM | Potency [6] > 46 µM | outcome [7] | Potency [14] | activity change, negative = inhibition [8] 5.59% | Potency [16] | Potency [17] | Potency [18] | Potency [19] | Potency [9] | Potency [12]
20.3%: max response [8, 20]
